# Results: PubChem BioAssay (Tox21)
# Inconclusive results are not listed. Activity calls are given as the source filed them. Calls follow the shape of the dose curve; as a rule, active = well fitted inhibition curve with a large enough effect in the repeat runs; inconclusive = weak or mixed curves, or effect the other way; inactive = no such curve, though single readings can be large or run the other way.
# Molecular target: Nuclear receptor ROR-gamma (Homo sapiens) (UniProt P51449)
# Experiment: qHTS assay to identify small molecule antagonists of the retinoid-related orphan receptor gamma (ROR-gamma) signaling pathway (AID 1159521; also: nearly all actives have a fitted effect of over 50% in size; as to activity change, negative = inhibition: top concentration of the series differs between compounds)
# Conditions: Tet-on RORgamma CHO cells, RORE-luciferase, 16 h; series mostly up to 92.4 µM; activity change, negative = inhibition: at the top concentration
# Source text: U.S. Tox21 Program National Center for Advancing Translational Sciences [NCATS] NIH Chemical Genomics Center [NCGC] U.S. Environmental Protection Agency [EPA] National Institutes of Environmental Health Sciences [NIEHS] National Toxicology Program [NTP] U.S. Food and Drug Administration [FDA] Tox21 Assay Overview: Nuclear steroid hormone receptors are involved in many biological processes including inflammatory responses, cell proliferation, and apoptosis. Environmental factors or compounds disrupting these nuclear receptor pathways and gene expression may promote susceptibility to immunotoxicants and autoimmune diseases. One important group of these expression factors are the retinoid-related orphan receptors. To assess compounds that may interfere with the retinoid-related orphan receptor gamma (ROR-gamma) transcription factor, a cell-based luciferase assay was used. The CHO cell-based assay utilizes a TET-inducible ROR expression factor and ROR response element-LUC reporter gene. Reporter gene activity was induced using Doxycycline Hyclate and measured after 16 hr incubation. Tet-on ROR gamma CHO cells were used to screen against the Tox21 10K compound library for ROR gamma antagonists by quantification of decreased reporter gene activity in terms of decreased luminescence.
# Tox21 Assay Protocol Summary: Tet-on ROR gamma CHO cells were dispensed at 1,000 cells in 4 uL of culture medium per well into white wall/solid bottom 1536-well plates using a Multidrop Combi (Thermo Scientific, Waltham, MA) dispenser. Following incubation at 37 C and 5% CO2 for 4 hr, 23 nL of compounds dissolved in DMSO, positive controls or DMSO only were transferred by a Pintool station (Kalypsys, San Diego, CA) and after 2 hr incubation at 37 C, one ul of 1 uM (final concentration) of Doxycycline Hyclate was added to all the wells by using a Flying Reagent Dispenser (FRD) (Aurora Discovery, San Diego, CA). After 16 hr incubation at 37 C and 5% CO2, 5 uL of ONE-Glo reagent (Promega Corporation, Madison, WI) was added to each assay plate using FRD. After 30 min incubation at room temperature, luminescence was quantified on a ViewLux plate reader (Perkin Elmer, Waltham, MA).
# % is scaled to controls: 0 for no effect and ±100 for the full control effect; potency is read from the fitted curve at half-maximal effect.
SMILES,"activity change, negative = inhibition",Potency
COc1ccc(/C=C/c2cc(OC)cc(=O)o2)cc1,9.28% [at 42.5 µM] (inactive),
O=C(O)c1cccnc1Nc1cccc(C(F)(F)F)c1,-22.1% [at 42.5 µM] (inactive),
Cc1cc(SC2=C(O)C[C@@](CCc3ccc(N)cc3)(C(C)C)OC2=O)c(C(C)(C)C)cc1CO,-4.82% (inactive),
CC1=C(C)C(=O)C(C(CCCCCC(=O)O)c2ccccc2)=C(C)C1=O (stereo not given),-36.3% [at 42.5 µM] (inactive),
C[C@@H](O)[C@H]1C(=O)N2C(C(=O)O)=C(S[C@@H]3CN[C@H](CNS(N)(=O)=O)C3)[C@H](C)[C@H]12,-22.2% [at 42.5 µM] (inactive),
CC(=O)c1cccnc1,-14.6% (inactive),
C=C[Si](OCC)(OCC)OCC,7.78% (inactive),
CCn1nc(Cc2ccccc2)cc1C1CCN(C[C@H]2C[C@H](N(C)[C@@H](C(=O)O)C(C)C)C[C@@H]2c2cccc(F)c2)CC1,2.51% (inactive),
O=S(=O)(O)c1cc(Cl)c(Cl)cc1Cl,-29.7% (inactive),
CC(C)(C(=O)O)c1ccc(C(O)CCCN2CCC(C(O)(c3ccccc3)c3ccccc3)CC2)cc1 (stereo not given),7.65% [at 42.5 µM] (inactive),
Cc1c(Cl)cccc1[N+](=O)[O-],2.92% (inactive),
CCc1c(C)[nH]c2c1C(=O)C(CN1CCOCC1)CC2 (stereo not given),9.2% [at 42.5 µM] (inactive),
CCCCCCCCS,6.66% (inactive),
COc1cc(C)c(Cc2cnc(N)nc2N)cc1OC,-0.485% [at 42.5 µM] (inactive),
O=P(c1ccccc1)(c1ccccc1)c1ccccc1,-1.91% (inactive),
O=C1C=CCCC1,21.4% (inactive),
O=C(O)c1cc(C(=O)O)cc([N+](=O)[O-])c1,8.05% (inactive),
CCC1=C(C)CN(C(=O)NCCc2ccc(S(=O)(=O)NC(=O)NC3CCC(C)CC3)cc2)C1=O (stereo not given),31% [at 42.5 µM] (inactive),
O=C1c2ccccc2C(=O)c2c1ccc(O)c2O,71.7% [at 42.5 µM] (inactive),
CC(C)C[C@H](NC(=O)[C@H](Cc1ccccc1)NC(=O)c1cnccn1)B(O)O,,0.0473 µM (active)

SMILES,"activity change, negative = inhibition",Potency
Nc1ccc(-c2ccc(F)cc2)cc1,38.9% (inactive),
Sc1nc(S)nc(S)n1,-10.9% [at 42.5 µM] (inactive),
c1ccc(-c2ccc(-c3ccccc3)cc2)cc1,98.3% [at 19 µM] (inactive),
COc1ccc(CN(CCN(C)C)c2ncccn2)cc1,5.9% [at 42.5 µM] (inactive),
O=Cc1ccc(Cl)c([N+](=O)[O-])c1,,54.5 µM (active)
CCCCCCCCCCCCCCCCN,7.43% [at 42.5 µM] (inactive),
O=C(O)CNc1ccccc1,37.2% (inactive),
CC(C)=CCC[C@H](C)CCO,-15.7% (inactive),
Cc1ccc2c(Cl)cc(Cl)c(O)c2n1,30.3% [at 42.5 µM] (inactive),
O=C(O)c1ccccc1-n1cc(C(=O)O)c(=O)c2cc(Nc3c(F)cc(F)cc3Cl)c(Cl)cc21,1.69% (inactive),
Oc1ccc(CCNCCCCCCNCCc2ccccc2)cc1O,0.399% [at 42.5 µM] (inactive),
Cc1ccc(NC=O)c(C)c1,-13.8% (inactive),
COC(=O)Cc1cccc2ccccc12,-0.0444% (inactive),
N#Cc1ccc(CC(=O)c2cccc(C(F)(F)F)c2)cc1,-23% (inactive),
CCCCCCC/C=C/C=O,-11.3% (inactive),
CC(C)=CCC/C(C)=C/C=N/O,0.779% (inactive),
CCCCCCCCCCCCSC#N,1.21% (inactive),
CCC(=O)O[C@]1(C(=O)COC)[C@@H](C)C[C@H]2[C@@H]3CCC4=CC(=O)C=C[C@]4(C)C3(F)[C@@H](O)C[C@@]21C (stereo not given in full),7.62% [at 42.5 µM] (inactive),
Cc1cc(N)n(-c2ccccc2)n1,49% (inactive),
C=C(C)C(=O)OCCCCCCCCCCOC(=O)C(=C)C,75.5% (inactive),
